{"source": "the supplement of paper PMC10338343", "note": "± gives the standard deviation."}
{"test_system": "MILI (PIWIL2) piRISC loaded with piRNA #1 (26 nt)", "assay": "pre-steady-state target cleavage rate (min^-1); guide: piRNA #1 5'p-UGAGGUAGUAGGUUGUAUAGUAUCCA; MIWI and MILI are mouse PIWI proteins and EfPiwi is from a freshwater sponge; tags in brackets are library labels; higher = faster piRNA-guided slicing of the target", "conditions": "auxiliary factor: 500 nM mouse GTSF1", "outline": "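A transcribed, DNA-blocked target RNA library (0.1 nM) and 1 nM active affinity-purified piRISC bearing one synthetic guide were incubated in HEPES–potassium acetate buffer at 33 °C for 0–8 or 0–960 min, either with or without 500 nM GTSF1 partner protein. Uncleaved targets were sequenced, normalised to depth and to weakly complementary targets, and pooled over three trials, with k3 capped at 0.0001 min^-1. The pre-steady-state cleavage rate was derived with a burst-and-steady-state fit.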"}
{"sequence": "GGAGACCAUACUAUACUACCAACUACCUCA", "pre-steady-state target cleavage rate": "0.00547 ± 0.0022"}
{"sequence": "GGAGACCUAUGUAUUCAACCUACUACGUCA", "pre-steady-state target cleavage rate": "0.00786 ± 0.0022"}
{"sequence": "GGAGUGCAUACUAUACAACCUACUACCUCA", "pre-steady-state target cleavage rate": "0.18 ± 0.0089"}
{"sequence": "GGAGACCUAUGUAUACAACCUACUACCAUCA", "pre-steady-state target cleavage rate": "0.0684 ± 0.01"}
{"sequence": "GGAGACCUAUCUAUUCAACCUACUUCCUCA", "pre-steady-state target cleavage rate": "0.0412 ± 0.0086"}
{"sequence": "GGAGACCUAUGAAUACAACCUCCUACCUCA", "pre-steady-state target cleavage rate": "0.00498 ± 0.0023"}
{"sequence": "GGAGACCUAUGAUAUGUUCCUACUACGUGA", "pre-steady-state target cleavage rate": "< 0.0001"}
{"sequence": "GGAGACCAUACUAAUGAACCUACUACCUCA", "pre-steady-state target cleavage rate": "0.0422 ± 0.011"}
{"sequence": "GGAGACCUAUGUAUACAACCUACUACAUCA", "pre-steady-state target cleavage rate": "0.0269 ± 0.0059"}
{"sequence": "GGAGACCUUAAUAUACAACCUACUACCUCA", "pre-steady-state target cleavage rate": "0.0318 ± 0.0064"}
{"sequence": "GGAGACCUAUGAUAUCAACCUACAACCUCA", "pre-steady-state target cleavage rate": "0.00288 ± 0.0026"}
{"sequence": "GGAGACCUUACUAUACAUCCAACUACCUCA", "pre-steady-state target cleavage rate": "0.0082 ± 0.003"}
{"sequence": "GGAGUGGAUACUAUAGAACCAACUACCUCA", "pre-steady-state target cleavage rate": "0.00293 ± 0.0022"}
{"sequence": "GGAGACCUAUGUAUACAUCCUACUACCACA", "pre-steady-state target cleavage rate": "0.163 ± 0.017"}
{"sequence": "GGAGACCUAACUAAACAACGUACUACCUCA", "pre-steady-state target cleavage rate": "0.00971 ± 0.005"}
{"sequence": "GGAGACCUAUGAUUACAACGUACUACCUCA", "pre-steady-state target cleavage rate": "0.00443 ± 0.0016"}
{"sequence": "GGAGACCUAUGUAUACAACCUACUACCGUCA", "pre-steady-state target cleavage rate": "0.0528 ± 0.0094"}
{"sequence": "GGAGACCUUACUAUACAAGGAUGAUGGAGA [g13:g22:cont:t1A]", "pre-steady-state target cleavage rate": "< 0.0001"}
{"sequence": "GGAGACCUAUGAUAACAACCUACUACCUUA", "pre-steady-state target cleavage rate": "0.00415 ± 0.003"}
{"sequence": "GGAGACCUAACUAUACAGCCUACUACCUCA", "pre-steady-state target cleavage rate": "0.0605 ± 0.018"}
{"sequence": "GGAGAGGAUACUAUACUAGCUACUACCUCA", "pre-steady-state target cleavage rate": "0.113 ± 0.011"}
{"sequence": "GGAGACCUAUCUAUACAACCAUACUACCUCA", "pre-steady-state target cleavage rate": "0.0049 ± 0.0031"}
{"sequence": "GGAGACCUAUCUAUACAACCUACUAGCUCA", "pre-steady-state target cleavage rate": "0.0827 ± 0.014"}
{"sequence": "GGAGACCUAUGAUAACAACCUAUCUACCUCA", "pre-steady-state target cleavage rate": "0.00737 ± 0.0021"}
{"sequence": "GGAGUCGGAUACUAUACAACCUACUACCUCA", "pre-steady-state target cleavage rate": "0.187 ± 0.015"}
{"sequence": "GGAGACCUAACAAUACAACCUACUACGUCA", "pre-steady-state target cleavage rate": "0.023 ± 0.0089"}
{"sequence": "GGAGACCUAUGAUAUGUACCUAGUACCUCA", "pre-steady-state target cleavage rate": "< 0.0001"}
{"sequence": "GGAGACCUAACUAUUCAACCUACUACCACA", "pre-steady-state target cleavage rate": "0.118 ± 0.022"}
{"sequence": "GGAGACCUAUGAUUACAAUCUACUACCUCA", "pre-steady-state target cleavage rate": "0.00319 ± 0.0026"}
{"sequence": "GGAGACCUUACUUUACAACCUACUUCCUCA", "pre-steady-state target cleavage rate": "0.0347 ± 0.011"}
{"sequence": "GGAGACCUAUCUAAACAACCAACUACCUCA", "pre-steady-state target cleavage rate": "0.00401 ± 0.0024"}
{"sequence": "GGAGACCUAUGAUAACAAGCUACUACCACA", "pre-steady-state target cleavage rate": "0.0117 ± 0.0047"}
{"sequence": "GGAGAGGAUUCUAUACAACCUACUACCUGA", "pre-steady-state target cleavage rate": "0.0768 ± 0.011"}
{"sequence": "GGAGACCUAUGUAUACAACGUACUACCUCA", "pre-steady-state target cleavage rate": "0.00969 ± 0.0018"}
{"sequence": "GGAGACCUAUGAUUACAACCUACUACCUUA", "pre-steady-state target cleavage rate": "0.00425 ± 0.0023"}
{"sequence": "GGAGACGAUAGUAUACUACCUACUACCUCA", "pre-steady-state target cleavage rate": "0.148 ± 0.012"}
{"sequence": "GGAGUGGAACUAUACAACCUACUACCUCA", "pre-steady-state target cleavage rate": "0.159 ± 0.011"}
{"sequence": "GGAGACGAUACUAAACUACCUACUACCUCA", "pre-steady-state target cleavage rate": "0.24 ± 0.018"}
{"sequence": "GGAGACCUAUGAAUACAACCUACUACGUCA", "pre-steady-state target cleavage rate": "0.00355 ± 0.0021"}
{"sequence": "GGAGACGAUACUAUACAAGCAACUACCUCA", "pre-steady-state target cleavage rate": "0.00923 ± 0.0026"}
